This is an account of results in the supplement of paper PMC5662767.

The subject of this experiment is Drosophila S2 cl14 SmoIP sensor cells. In words: normalized SmoIP GFP fluorescence (untreated unstimulated = 0%, untreated Hh-stimulated = 100%); higher = more Smo activation sensor fluorescence. The settings on record: compound concentration: 2 uM, 24 h.
Where [1] appears, read: stimulation: Hh conditioned medium (+Hh).
Where [2] appears, read: stimulation: mock conditioned medium (-Hh).

Counter-ions that a name gives are not always drawn.
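Also: flow cytometry read-out as median GFP intensity of gated cells, compounds added 30 min before Hh-conditioned or mock medium, mock-treated cells serving as unstimulated baseline.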

In the case of `CN(C)CC/C=C1/c2ccccc2Sc2ccc(Cl)cc21` [Chlorprothixene], the “normalized SmoIP GFP fluorescence” value runs as follows: under setting [1], 106%; under setting [2], -0.378%.

On to `NC1(Cc2ccc(Cl)cc2)CCN(c2ncnc3[nH]ccc23)CC1`, for which the “normalized SmoIP GFP fluorescence” value by setting is: under setting [1], 115%; under setting [2], 8.36%.

For `CN(C)Cc1ccc(S(=O)(=O)n2ccc(/C=C/C(=O)NO)c2)cc1` [resminostat-ras2410], the “normalized SmoIP GFP fluorescence” value was 140% under setting [1] and -5.8% under setting [2].

Take `CC(=O)N[C@@H](CS)C(=O)O` [Acetylcysteine]: the “normalized SmoIP GFP fluorescence” value amounted to 111% under setting [1] and 1.57% under setting [2].

For the molecule `C=C[C@@]1(C)CC(=O)[C@]2(O)[C@@]3(C)[C@@H](O)CCC(C)(C)[C@@H]3[C@H](O)[C@H](OC(C)=O)[C@@]2(C)O1` [forskolin], the “normalized SmoIP GFP fluorescence” value is, setting by setting: under setting [1], 137%; under setting [2], -10%.

For `O=C(c1ccc(OCCN2CCCCC2)cc1)c1c(-c2ccc(O)cc2)sc2cc(O)ccc12` [Evista], the “normalized SmoIP GFP fluorescence” value by setting is: under setting [1], 118%; under setting [2], 6.52%.

Consider `CC(C)CC(=O)Nc1n[nH]c2c1CN(C(=O)C1CCN(C)CC1)C2(C)C`, for which the “normalized SmoIP GFP fluorescence” value was 41.2% under setting [1] and 20.1% under setting [2].

Take `Nc1nc(=O)n([C@@H]2CS[C@H](CO)O2)cc1F` [Emtricitabine]: the “normalized SmoIP GFP fluorescence” value reads like this: under setting [1], 111%; under setting [2], -14.7%.

On to `Nc1ccc(-c2ccc3ncc4ccc(=O)n(-c5cccc(C(F)(F)F)c5)c4c3c2)cn1` [torin-2], for which the “normalized SmoIP GFP fluorescence” value runs as follows: under setting [1], 59.5%; under setting [2], -9.64%.

In the case of `Nc1ncnc2n[nH]c(Nc3ccc(F)cc3)c12`, the “normalized SmoIP GFP fluorescence” value is, setting by setting: under setting [1], 89.9%; under setting [2], 2.64%.

As to `O=C(O)Cc1cccc(OCCCN(Cc2cccc(C(F)(F)F)c2Cl)CC(c2ccccc2)c2ccccc2)c1`, the “normalized SmoIP GFP fluorescence” value is, setting by setting: under setting [1], 130%; under setting [2], -0.116%.

In the case of `CN1CCN(S(=O)(=O)c2ccc(-c3cnc(N)c(C(=O)Nc4cccnc4)n3)cc2)CC1`, the “normalized SmoIP GFP fluorescence” value runs as follows: under setting [1], 112%; under setting [2], 1.21%.

As for `CCCC(CCC)C(=O)O` [Sodium-valproate], the “normalized SmoIP GFP fluorescence” value is 110% under setting [1] and -4.68% under setting [2].

Regarding `COc1cccc2cc(-c3nc([C@H]4CC[C@H](C(=O)O)CC4)n4ncnc(N)c34)[nH]c12`, the “normalized SmoIP GFP fluorescence” value reads like this: under setting [1], 54.2%; under setting [2], -5.17%.

On to `c1ccc(CC2=NCCN2)cc1` [tolazoline-hcl], for which the “normalized SmoIP GFP fluorescence” value runs as follows: under setting [1], 103%; under setting [2], -1.74%.

Turning to `COc1ccc(CNc2nc(N3CCC[C@H]3CO)ncc2C(=O)NCc2ncccn2)cc1Cl` [avanafil], the “normalized SmoIP GFP fluorescence” value was 106% under setting [1] and -2.31% under setting [2].

Consider `Cc1cccc(CC(=O)N2CCc3c2ccc(-c2cn(C)c4ncnc(N)c24)c3F)n1`, for which the “normalized SmoIP GFP fluorescence” value runs as follows: under setting [1], 102%; under setting [2], -1.63%.

On to `C[C@]1(c2nc3c(C(N)=O)cccc3[nH]2)CCCN1`, for which the “normalized SmoIP GFP fluorescence” value is, setting by setting: under setting [1], 117%; under setting [2], -2.96%.

With `Cc1cnc(NC(=O)Nc2cc(Br)c(C)cc2OC[C@@H]2CNCCO2)cn1`, the “normalized SmoIP GFP fluorescence” value under setting [1] was found to be 112% and the “normalized SmoIP GFP fluorescence” value under setting [2] is -14.5%.

As to `O=C(O)CCCN1CCC(O[C@@H](c2ccc(Cl)cc2)c2ccccn2)CC1` [bepotastine-besilate], the “normalized SmoIP GFP fluorescence” value was 103% under setting [1] and -2.31% under setting [2].

As to `CC(=O)Nc1cccc2c1c(Sc1ccc(Cl)cc1)c(C)n2CC(=O)O`, the “normalized SmoIP GFP fluorescence” value under setting [1] was determined as 114% and the “normalized SmoIP GFP fluorescence” value under setting [2] is -3.05%.

With `Nc1ccccc1NC(=O)c1ccc(CNc2nccc(-c3cccnc3)n2)cc1` [MGCD0103(Mocetinostat)], the “normalized SmoIP GFP fluorescence” value is, setting by setting: under setting [1], 214%; under setting [2], 9%.

For `Cn1cc(/C=C2\C(=O)Nc3cccnc32)c2ccccc21`, the “normalized SmoIP GFP fluorescence” value runs as follows: under setting [1], 158%; under setting [2], 60.2%.

As for `CCNC(=O)c1[nH]nc(-c2cc(Cl)c(O)cc2O)c1-c1ccc(OC)cc1`, the “normalized SmoIP GFP fluorescence” value stood at 188% under setting [1] and 23.1% under setting [2].

On to `CN(C)CC(=O)Nc1ccc2[nH]c(=O)c3ccccc3c2c1`, for which the “normalized SmoIP GFP fluorescence” value was 113% under setting [1] and -1.97% under setting [2].

On to `COc1ccc2c(Oc3ccc(NC(=O)c4c(C)n(CC(C)(C)O)n(-c5ccccc5)c4=O)nc3)ccnc2c1`, for which the “normalized SmoIP GFP fluorescence” value under setting [1] is 158% and the “normalized SmoIP GFP fluorescence” value under setting [2] is -1.11%.

Turning to `CCOC(=O)c1ncn2c1CN(C)C(=O)c1cc(F)ccc1-2` [Flumazenil], the “normalized SmoIP GFP fluorescence” value runs as follows: under setting [1], 110%; under setting [2], 1.57%.

With `Cc1cc(Nc2ncc(Cl)c(Nc3ccccc3S(=O)(=O)C(C)C)n2)c(OC(C)C)cc1C1CCNCC1`, the “normalized SmoIP GFP fluorescence” value runs as follows: under setting [1], 113%; under setting [2], 3.77%.

Consider `CCOc1cc(N)c(Cl)cc1C(=O)NCC1CN(Cc2ccc(F)cc2)CCO1` (configuration not stated) [Mosapride-citrate], for which the “normalized SmoIP GFP fluorescence” value under setting [1] came to 103% and the “normalized SmoIP GFP fluorescence” value under setting [2] is -4.68%.

Regarding `Clc1ccc2c(c1)CCc1cccnc1C2=C1CCNCC1` [desloratadine], the “normalized SmoIP GFP fluorescence” value under setting [1] stood at 109% and the “normalized SmoIP GFP fluorescence” value under setting [2] is 1.21%.

`CC[C@H](Nc1ncnc2[nH]cnc12)c1nc2cccc(F)c2c(=O)n1-c1ccccc1`: the “normalized SmoIP GFP fluorescence” value reads like this: under setting [1], 126%; under setting [2], -12.7%.

Turning to `CCn1c2ccccc2c2cc(Nc3ccnc(NCCCN4CCOCC4)n3)ccc21` [ehop-016], the “normalized SmoIP GFP fluorescence” value is, setting by setting: under setting [1], 100%; under setting [2], -3.62%.

For the molecule `CCOC(=O)C1=C(C)NC(C)=C(C(=O)OC)C1c1cccc([N+](=O)[O-])c1` (configuration not stated) [Nitrendipine], the “normalized SmoIP GFP fluorescence” value was 117% under setting [1] and -12% under setting [2].

For the molecule `CNC(=O)c1cc(Oc2ccc(NC(=O)Nc3ccc(Cl)c(C(F)(F)F)c3)c(F)c2)ccn1`, the “normalized SmoIP GFP fluorescence” value by setting is: under setting [1], 100%; under setting [2], 27.4%.

For `CCC(=O)NCC[C@@H]1CCc2ccc3c(c21)CCO3` [Ramelteon], the “normalized SmoIP GFP fluorescence” value was 95.6% under setting [1] and -0.588% under setting [2].

For the molecule `Nc1nc(N)nc(-c2cc(Cl)ccc2Cl)n1` [Irsogladine-maleate], the “normalized SmoIP GFP fluorescence” value is 140% under setting [1] and -3.9% under setting [2].
